What all share (assay): NP40-soluble protein abundance relative to vehicle (solubility fold change) (ratio); higher = more soluble protein in presence of AMP-PNP
For one test, the target named is T1, GALNS (UniProt P34059).
T1 sequence (whole entry): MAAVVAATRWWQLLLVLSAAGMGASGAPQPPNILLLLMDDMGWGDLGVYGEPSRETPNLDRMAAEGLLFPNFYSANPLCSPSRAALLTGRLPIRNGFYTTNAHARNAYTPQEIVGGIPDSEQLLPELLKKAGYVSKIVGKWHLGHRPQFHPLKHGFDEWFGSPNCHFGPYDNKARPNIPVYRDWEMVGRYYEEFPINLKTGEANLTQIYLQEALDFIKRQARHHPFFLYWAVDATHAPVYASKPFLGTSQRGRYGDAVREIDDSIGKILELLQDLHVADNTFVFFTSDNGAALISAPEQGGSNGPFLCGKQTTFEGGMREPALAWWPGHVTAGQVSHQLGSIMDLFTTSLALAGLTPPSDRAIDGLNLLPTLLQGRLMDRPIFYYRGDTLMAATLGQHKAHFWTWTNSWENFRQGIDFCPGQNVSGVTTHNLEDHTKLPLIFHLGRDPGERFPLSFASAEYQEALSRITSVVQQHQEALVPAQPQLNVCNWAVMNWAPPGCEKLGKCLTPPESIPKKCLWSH
In short, it runs like this:
(§1)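 Values are fold changes against the detergent-processed vehicle, based on vsn-normalised intensities. Jurkat crude lysate was treated at eight concentrations from 0.1 to 10 mM (10 min at room temperature, then 3 min at 37 °C), solubilised with 0.8% NP40 and benzonase, ultracentrifuged and analysed by TMT-labelled LC-MS/MS over three independent experiments.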

In a further test the target is T2, MFN2 (UniProt O95140).
T2 sequence (whole entry): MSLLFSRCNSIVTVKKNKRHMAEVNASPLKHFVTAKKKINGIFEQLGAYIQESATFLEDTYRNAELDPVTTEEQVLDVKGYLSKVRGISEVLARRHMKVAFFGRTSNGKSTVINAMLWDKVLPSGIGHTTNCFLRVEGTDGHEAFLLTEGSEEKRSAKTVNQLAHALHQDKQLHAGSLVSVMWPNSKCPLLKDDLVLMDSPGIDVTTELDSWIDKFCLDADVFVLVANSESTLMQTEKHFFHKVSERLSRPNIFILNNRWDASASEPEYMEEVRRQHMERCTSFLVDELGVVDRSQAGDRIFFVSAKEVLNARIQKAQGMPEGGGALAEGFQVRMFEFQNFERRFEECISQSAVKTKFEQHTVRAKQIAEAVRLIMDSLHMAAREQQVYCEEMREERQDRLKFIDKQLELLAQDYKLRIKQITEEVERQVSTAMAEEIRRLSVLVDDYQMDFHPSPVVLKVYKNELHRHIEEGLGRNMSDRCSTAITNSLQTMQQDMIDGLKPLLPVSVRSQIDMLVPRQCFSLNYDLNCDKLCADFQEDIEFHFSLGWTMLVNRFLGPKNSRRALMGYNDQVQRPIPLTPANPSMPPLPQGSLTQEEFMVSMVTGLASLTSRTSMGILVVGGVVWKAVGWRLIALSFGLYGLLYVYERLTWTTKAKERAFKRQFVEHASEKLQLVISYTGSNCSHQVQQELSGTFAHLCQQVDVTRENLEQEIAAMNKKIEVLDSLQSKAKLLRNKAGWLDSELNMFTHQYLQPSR
In short, it runs like this:
as §1

The target of another test is T3, PPM1F (UniProt P49593).
T3 sequence (whole entry): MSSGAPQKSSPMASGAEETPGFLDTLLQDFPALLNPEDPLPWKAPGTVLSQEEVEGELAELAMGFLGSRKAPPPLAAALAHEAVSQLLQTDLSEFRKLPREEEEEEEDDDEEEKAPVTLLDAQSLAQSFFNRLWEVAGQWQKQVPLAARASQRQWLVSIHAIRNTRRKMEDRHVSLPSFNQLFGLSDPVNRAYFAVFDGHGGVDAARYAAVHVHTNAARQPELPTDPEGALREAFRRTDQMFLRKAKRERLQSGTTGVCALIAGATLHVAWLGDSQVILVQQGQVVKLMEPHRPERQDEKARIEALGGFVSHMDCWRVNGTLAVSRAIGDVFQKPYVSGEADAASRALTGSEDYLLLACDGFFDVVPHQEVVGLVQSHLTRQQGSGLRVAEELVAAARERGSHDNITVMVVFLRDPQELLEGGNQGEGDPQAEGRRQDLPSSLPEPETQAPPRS
Put shortly: as §1

Molecules are shown by their SMILES. ± gives the standard deviation of the averaged measurements. Of roughly 6,200 targets only a part is listed; those with the largest changes were picked by preference.

In the case of `Nc1ncnc2c1ncn2[C@@H]1O[C@H](COP(=O)(O)OP(=O)(O)NP(=O)(O)O)[C@@H](O)[C@H]1O` [adenylyl imidodiphosphate], the NP40-soluble protein abundance stood at 0.986 ± 0.018 with GALNS (concentration: 1mM); 0.972 ± 0.011 with GALNS (concentration: 2mM); 0.957 ± 0.04 with GALNS (concentration: 4mM); 0.963 ± 0.019 in the test with GALNS (concentration: 6mM); 0.933 ± 0.034 in the test with GALNS (concentration: 8mM); 0.975 ± 0.027 with GALNS (concentration: 10mM). Moreover, the NP40-soluble protein abundance was found to be 1.01 ± 0.064 in the test with MFN2 (concentration: 1mM); 0.956 ± 0.032 with MFN2 (concentration: 2mM); 1.01 ± 0.074 in the test with MFN2 (concentration: 4mM); 0.965 ± 0.037 in the test with MFN2 (concentration: 6mM); 0.986 ± 0.049 with MFN2 (concentration: 8mM); 0.989 ± 0.024 in the test with MFN2 (concentration: 10mM). Also, the NP40-soluble protein abundance with PPM1F (concentration: 1mM) amounted to 1.028 ± 0.0057; in the test with PPM1F (concentration: 2mM) it was 1.019 ± 0.0062; with PPM1F (concentration: 4mM), 1.03 ± 0.011; with PPM1F (concentration: 6mM) it was 1.014 ± 0.0081; in the test with PPM1F (concentration: 8mM), 1.02 ± 0.013; in the test with PPM1F (concentration: 10mM), 1.04 ± 0.018.

The record behind these values is the supplement of paper PMC6411743.
